According to PMC9911399, “Two distinct binding modes provide the RNA-binding protein RbFox with extraordinary sequence specificity”:
Positions count from the first letter of the chain named. In all, about 16,000 sequences were measured (“ka relative to ugcaugu”: median about 0.0091, highest 2% from about 0.032 on). What follows is part of a selection rich in the highest values, with near analogues and random picks from the rest.

T1: RBFOX1 RRM (Homo sapiens, UniProt Q9NWB1 109-208)
T1 sequence: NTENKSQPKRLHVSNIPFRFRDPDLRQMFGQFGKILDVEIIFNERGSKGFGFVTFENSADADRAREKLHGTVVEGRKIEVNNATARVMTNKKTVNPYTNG

B1: CUGCUCG (DNA:RNA)
RNA: GGGAGACCGGAAUUCAGAUUGUCCCUGCUCGUUAAAUCCCGUCGUAGCCACCA
DNA 1: CAATCTGAATTCCGGTCTCCC
DNA 2: TGGTGGCTACGACGGGATT
B2: UGCCCGU (DNA:RNA)
RNA: B1 RNA with C25U, U26G, G27C, U29C, C30G, G31U
DNA 1: CAATCTGAATTCCGGTCTCCC
DNA 2: TGGTGGCTACGACGGGATT
B3: UGCUCGU (DNA:RNA)
RNA: GGGAGACCGGAAUUCAGAUUGUCCUGCUCGUUUAAAUCCCGUCGUAGCCACCA
DNA 1: CAATCTGAATTCCGGTCTCCC
DNA 2: TGGTGGCTACGACGGGATT
B4: CUGCCCG (DNA:RNA)
RNA: B1 RNA with U29C
DNA 1: CAATCTGAATTCCGGTCTCCC
DNA 2: TGGTGGCTACGACGGGATT
B5: UCGUCGU (DNA:RNA)
RNA: B3 RNA with G26C, C27G
DNA 1: CAATCTGAATTCCGGTCTCCC
DNA 2: TGGTGGCTACGACGGGATT
B6: CUGUCCG (DNA:RNA)
RNA: B1 RNA with C28U, U29C
DNA 1: CAATCTGAATTCCGGTCTCCC
DNA 2: TGGTGGCTACGACGGGATT
B7: AAAUGGU (DNA:RNA)
RNA: B3 RNA with U25A, G26A, C27A, C29G
DNA 1: CAATCTGAATTCCGGTCTCCC
DNA 2: TGGTGGCTACGACGGGATT
B8: GAUCCGC (DNA:RNA)
RNA: B3 RNA with U25G, G26A, C27U, U28C, U31C
DNA 1: CAATCTGAATTCCGGTCTCCC
DNA 2: TGGTGGCTACGACGGGATT
B9: CCACACG (DNA:RNA)
RNA: B1 RNA with U26C, G27A, U29A
DNA 1: CAATCTGAATTCCGGTCTCCC
DNA 2: TGGTGGCTACGACGGGATT
B10: CUAAGCU (DNA:RNA)
RNA: B1 RNA with G27A, C28A, U29G, G31U
DNA 1: CAATCTGAATTCCGGTCTCCC
DNA 2: TGGTGGCTACGACGGGATT
B11: UUGUUUG (DNA:RNA)
RNA: B1 RNA with C25U, C28U, C30U
DNA 1: CAATCTGAATTCCGGTCTCCC
DNA 2: TGGTGGCTACGACGGGATT
B12: UUGUUGU (DNA:RNA)
RNA: B3 RNA with G26U, C27G, C29U
DNA 1: CAATCTGAATTCCGGTCTCCC
DNA 2: TGGTGGCTACGACGGGATT
B13: UUUGUCC (DNA:RNA)
RNA: B1 RNA with C25U, G27U, C28G, G31C
DNA 1: CAATCTGAATTCCGGTCTCCC
DNA 2: TGGTGGCTACGACGGGATT
B14: UUUUGUG (DNA:RNA)
RNA: B1 RNA with C25U, G27U, C28U, U29G, C30U
DNA 1: CAATCTGAATTCCGGTCTCCC
DNA 2: TGGTGGCTACGACGGGATT
B15: UUGUCGU (DNA:RNA)
RNA: B3 RNA with G26U, C27G
DNA 1: CAATCTGAATTCCGGTCTCCC
DNA 2: TGGTGGCTACGACGGGATT
B16: UUUGUUG (DNA:RNA)
RNA: B1 RNA with C25U, G27U, C28G, C30U
DNA 1: CAATCTGAATTCCGGTCTCCC
DNA 2: TGGTGGCTACGACGGGATT
B17: UUUGUCG (DNA:RNA)
RNA: B1 RNA with C25U, G27U, C28G
DNA 1: CAATCTGAATTCCGGTCTCCC
DNA 2: TGGTGGCTACGACGGGATT
B18: UUUUUUG (DNA:RNA)
RNA: B1 RNA with C25U, G27U, C28U, C30U
DNA 1: CAATCTGAATTCCGGTCTCCC
DNA 2: TGGTGGCTACGACGGGATT
B19: UCCUUUG (DNA:RNA)
RNA: B3 RNA with G26C, C29U, G30U, U31G
DNA 1: CAATCTGAATTCCGGTCTCCC
DNA 2: TGGTGGCTACGACGGGATT
B20: UGACACA (DNA:RNA)
RNA: B1 RNA with C25U, U26G, G27A, U29A, G31A
DNA 1: CAATCTGAATTCCGGTCTCCC
DNA 2: TGGTGGCTACGACGGGATT

Each binder was assayed against T1, RBFOX1 RRM (assay: EMSA; HiTS-Eq, 1 nM pool, 10 min; buffer printed only for the single-RNA assays: 10 mM Tris pH 7.5, 150 mM NaCl, 3.4 mM EDTA, 0.001% NP-40, 30 C). Settings: tags: His6 N-terminal (pET28a); label: 5' 32P.
How it was run: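 Relative association constants, normalised to the cognate motif, were derived by comparing read counts of each RNA species with those of the control reaction. The RNA sequenced was the free fraction, separated by 8% native PAGE after a 10 min equilibration in 50 µL of 1 nM 5′-radiolabelled RNA (7 randomized nucleotides) with increasing concentrations of purified wild-type or mutant RbFox RRM.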
In the case of B1, the binding signal is reported as 0.0406 KA relative to UGCAUGU.
For B2, the binding signal was 0.0214 KA relative to UGCAUGU.
In the case of B3, the binding signal is reported as 0.0359 KA relative to UGCAUGU.
B4 was tested, and the binding signal was 0.0183 KA relative to UGCAUGU.
In the case of B5, the binding signal is reported as 0.0184 KA relative to UGCAUGU.
For B6, the binding signal was 0.0164 KA relative to UGCAUGU.
B7 was tested, and the binding signal was 0.00783 KA relative to UGCAUGU.
For B8, the binding signal was 0.0132 KA relative to UGCAUGU.
With B9 the binding signal was 0.0022 KA relative to UGCAUGU.
With B10 the binding signal was 0.00577 KA relative to UGCAUGU.
For B11, the binding signal was 0.0392 KA relative to UGCAUGU.
B12 was tested, and the binding signal was 0.0241 KA relative to UGCAUGU.
B13 was tested, and the binding signal was 0.0149 KA relative to UGCAUGU.
In the case of B14, the binding signal is reported as 0.0302 KA relative to UGCAUGU.
For B15, the binding signal was 0.0256 KA relative to UGCAUGU.
For B16, the binding signal was 0.0349 KA relative to UGCAUGU.
In the case of B17, the binding signal is reported as 0.0272 KA relative to UGCAUGU.
In the case of B18, the binding signal is reported as 0.0341 KA relative to UGCAUGU.
In the case of B19, the binding signal is reported as 0.0195 KA relative to UGCAUGU.
For B20, the binding signal was 0.00643 KA relative to UGCAUGU.
